Article PMC7862700, “An all-to-all approach to the identification of sequence-specific readers for epigenetic DNA modifications on cytosine”

Assays:
Assay in all cases: DAPPL (digital affinity profiling via proximity ligation, sequencing); 10 mM Tris-HCl pH 7.5, 50 mM NaCl, 1 mM DTT, 4% glycerol, room temperature, 30 min; GST-TFs on glutathione beads, 16-mer random dsDNA library, 0.1% formaldehyde crosslink after washing; high values mean tight binding
FEV = target: T1, FEV (Homo sapiens, UniProt Q99581 1-238); conditions: protein: recombinant; tags: N-terminal GST; dsDNA, one strand shown
T1 sequence: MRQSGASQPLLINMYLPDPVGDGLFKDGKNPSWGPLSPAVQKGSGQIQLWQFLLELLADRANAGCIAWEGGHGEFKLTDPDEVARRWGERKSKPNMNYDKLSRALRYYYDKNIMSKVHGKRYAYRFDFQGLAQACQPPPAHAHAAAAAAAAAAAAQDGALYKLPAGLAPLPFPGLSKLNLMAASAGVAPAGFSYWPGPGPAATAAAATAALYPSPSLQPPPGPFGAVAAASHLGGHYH
Procedure, shortened: (§1)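 Human transcription factors fused to GST were expressed in yeast, captured on glutathione beads, given DNA barcodes and pooled with a GST-only negative control. Pools were incubated with 200 nmole of a 16-mer random double-stranded DNA library in Tris/NaCl/DTT/glycerol buffer at room temperature for 30 min. They were then washed, crosslinked with 0.1% formaldehyde, proximity-ligated (BsaI/T4 ligase, 1 h, 37 °C), PCR-amplified and sequenced on an Illumina NextSeq500. Binding signal is each 6-mer's read frequency for a factor divided by its frequency for the GST control.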

ETV5 = ETV5 (Homo sapiens, UniProt P41161 1-510); conditions: protein: recombinant; tags: N-terminal GST; dsDNA, one strand shown
Procedure, shortened: as §1

HSF1 = HSF1 (Homo sapiens, UniProt Q00613 1-529); conditions: protein: recombinant; tags: N-terminal GST; chain copies: 3; dsDNA, one strand shown
Procedure, shortened: as §1

SPIC = target: T2, SPIC (Homo sapiens, UniProt Q8N5J4 1-248); conditions: protein: recombinant; tags: N-terminal GST; dsDNA, one strand shown
T2 sequence: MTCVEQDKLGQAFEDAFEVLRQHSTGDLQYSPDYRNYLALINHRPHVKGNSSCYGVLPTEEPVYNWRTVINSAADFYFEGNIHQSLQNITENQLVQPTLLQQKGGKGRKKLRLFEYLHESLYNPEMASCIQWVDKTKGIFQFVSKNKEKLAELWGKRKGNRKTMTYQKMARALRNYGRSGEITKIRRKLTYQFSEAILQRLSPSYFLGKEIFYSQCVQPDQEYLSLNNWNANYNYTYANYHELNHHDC
Procedure, shortened: as §1

ELF4 = ELF4 (Homo sapiens, UniProt Q99607 1-663); conditions: protein: recombinant; tags: N-terminal GST; dsDNA, one strand shown
Procedure, shortened: as §1

ELK4 = target: T3, ELK4 (Homo sapiens, UniProt P28324-2 1-405); conditions: protein: recombinant; tags: N-terminal GST; dsDNA, one strand shown
T3 sequence: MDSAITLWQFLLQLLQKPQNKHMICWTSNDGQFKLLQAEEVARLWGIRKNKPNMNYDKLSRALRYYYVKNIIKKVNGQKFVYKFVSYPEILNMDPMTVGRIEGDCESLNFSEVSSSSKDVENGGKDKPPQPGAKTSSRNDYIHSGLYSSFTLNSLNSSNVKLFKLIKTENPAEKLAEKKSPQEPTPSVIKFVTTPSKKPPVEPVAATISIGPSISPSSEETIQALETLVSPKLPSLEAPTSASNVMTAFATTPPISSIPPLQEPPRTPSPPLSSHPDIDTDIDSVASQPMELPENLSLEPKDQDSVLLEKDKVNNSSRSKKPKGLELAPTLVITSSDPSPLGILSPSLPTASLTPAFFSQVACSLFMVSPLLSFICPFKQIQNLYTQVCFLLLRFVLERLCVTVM
Procedure, shortened: as §1

ETV2 = target: T4, ETV2 (Homo sapiens, UniProt O00321 1-342); conditions: protein: recombinant; tags: N-terminal GST; dsDNA, one strand shown
T4 sequence: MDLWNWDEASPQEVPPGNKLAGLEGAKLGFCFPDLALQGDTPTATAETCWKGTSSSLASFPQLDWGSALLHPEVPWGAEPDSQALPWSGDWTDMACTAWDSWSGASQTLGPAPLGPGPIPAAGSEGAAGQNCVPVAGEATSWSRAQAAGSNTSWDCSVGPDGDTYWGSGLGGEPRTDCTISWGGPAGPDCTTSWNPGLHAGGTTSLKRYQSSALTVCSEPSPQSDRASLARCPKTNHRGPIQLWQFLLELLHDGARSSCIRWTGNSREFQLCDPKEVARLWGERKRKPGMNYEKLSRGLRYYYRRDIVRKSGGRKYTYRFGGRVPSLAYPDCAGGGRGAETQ
Procedure, shortened: as §1

ELF3 = target: T5, ELF3 (Homo sapiens, UniProt P78545 1-371); conditions: protein: recombinant; tags: N-terminal GST; dsDNA, one strand shown
T5 sequence: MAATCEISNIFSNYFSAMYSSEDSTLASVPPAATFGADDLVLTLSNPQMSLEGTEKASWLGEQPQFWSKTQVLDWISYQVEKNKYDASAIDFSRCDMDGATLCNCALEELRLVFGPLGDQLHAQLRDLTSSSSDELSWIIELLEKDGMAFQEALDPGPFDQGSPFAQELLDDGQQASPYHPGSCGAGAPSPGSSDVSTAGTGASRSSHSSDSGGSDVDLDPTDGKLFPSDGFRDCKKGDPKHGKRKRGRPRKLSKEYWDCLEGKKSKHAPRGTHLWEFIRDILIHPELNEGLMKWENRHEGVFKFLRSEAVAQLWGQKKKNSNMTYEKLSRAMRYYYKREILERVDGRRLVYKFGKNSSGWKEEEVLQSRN
Procedure, shortened: as §1

CRX = CRX (Homo sapiens, UniProt O43186 1-299); conditions: protein: recombinant; tags: N-terminal GST; dsDNA, one strand shown
Procedure, shortened: as §1

ETV1 = ETV1 (Homo sapiens, UniProt P50549 1-477); conditions: protein: recombinant; tags: N-terminal GST; dsDNA, one strand shown
Procedure, shortened: as §1

ETV1, sequence (P50549 whole entry): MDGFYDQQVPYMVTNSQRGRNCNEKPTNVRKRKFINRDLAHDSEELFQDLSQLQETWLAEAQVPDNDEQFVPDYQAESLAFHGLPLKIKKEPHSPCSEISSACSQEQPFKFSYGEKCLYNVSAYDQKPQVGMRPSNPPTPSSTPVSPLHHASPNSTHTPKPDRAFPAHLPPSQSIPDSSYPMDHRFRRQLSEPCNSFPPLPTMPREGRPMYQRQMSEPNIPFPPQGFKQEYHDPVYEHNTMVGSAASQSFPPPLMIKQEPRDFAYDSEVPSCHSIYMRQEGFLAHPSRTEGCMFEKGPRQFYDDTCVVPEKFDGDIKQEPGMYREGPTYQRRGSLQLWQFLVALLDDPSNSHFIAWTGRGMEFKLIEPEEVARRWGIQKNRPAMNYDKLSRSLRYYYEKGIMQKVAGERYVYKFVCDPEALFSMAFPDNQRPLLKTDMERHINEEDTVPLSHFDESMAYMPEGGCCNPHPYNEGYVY
CRX, sequence (O43186 whole entry): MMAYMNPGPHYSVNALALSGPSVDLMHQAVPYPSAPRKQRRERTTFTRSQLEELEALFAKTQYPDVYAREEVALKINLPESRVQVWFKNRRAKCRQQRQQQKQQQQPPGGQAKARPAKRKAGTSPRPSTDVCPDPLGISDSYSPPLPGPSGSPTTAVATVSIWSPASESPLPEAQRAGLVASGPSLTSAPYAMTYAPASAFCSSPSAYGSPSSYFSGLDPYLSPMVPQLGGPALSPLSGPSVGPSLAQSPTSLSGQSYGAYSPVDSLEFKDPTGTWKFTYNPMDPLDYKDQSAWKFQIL
HSF1, sequence (Q00613 whole entry): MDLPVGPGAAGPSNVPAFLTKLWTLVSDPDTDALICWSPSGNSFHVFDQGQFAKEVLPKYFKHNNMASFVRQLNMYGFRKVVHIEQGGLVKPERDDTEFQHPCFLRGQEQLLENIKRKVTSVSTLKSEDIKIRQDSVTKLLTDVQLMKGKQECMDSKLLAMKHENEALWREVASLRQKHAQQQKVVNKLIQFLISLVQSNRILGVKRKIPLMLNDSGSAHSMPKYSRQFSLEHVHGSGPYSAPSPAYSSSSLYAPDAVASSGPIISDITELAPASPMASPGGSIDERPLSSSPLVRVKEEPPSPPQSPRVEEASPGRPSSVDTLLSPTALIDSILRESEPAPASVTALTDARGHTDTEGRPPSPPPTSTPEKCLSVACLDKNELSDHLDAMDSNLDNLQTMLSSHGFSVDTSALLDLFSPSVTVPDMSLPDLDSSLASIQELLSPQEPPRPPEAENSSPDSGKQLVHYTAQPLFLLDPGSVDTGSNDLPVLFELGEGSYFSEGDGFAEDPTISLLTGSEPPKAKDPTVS
ETV5, sequence (P41161 whole entry): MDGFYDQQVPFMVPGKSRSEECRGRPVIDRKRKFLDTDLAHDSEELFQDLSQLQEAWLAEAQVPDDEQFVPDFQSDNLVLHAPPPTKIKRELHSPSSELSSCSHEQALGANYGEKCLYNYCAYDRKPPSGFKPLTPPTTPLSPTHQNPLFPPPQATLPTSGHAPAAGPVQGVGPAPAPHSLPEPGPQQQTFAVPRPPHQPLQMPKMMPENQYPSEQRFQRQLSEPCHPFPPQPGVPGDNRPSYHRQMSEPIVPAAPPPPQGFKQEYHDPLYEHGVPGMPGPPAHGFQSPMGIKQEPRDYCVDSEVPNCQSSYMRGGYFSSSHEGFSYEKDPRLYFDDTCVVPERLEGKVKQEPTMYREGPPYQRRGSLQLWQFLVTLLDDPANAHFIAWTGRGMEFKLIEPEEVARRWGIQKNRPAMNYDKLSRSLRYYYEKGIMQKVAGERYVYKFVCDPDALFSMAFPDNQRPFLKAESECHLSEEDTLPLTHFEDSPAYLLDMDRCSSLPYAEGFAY
ELF4, sequence (Q99607 whole entry): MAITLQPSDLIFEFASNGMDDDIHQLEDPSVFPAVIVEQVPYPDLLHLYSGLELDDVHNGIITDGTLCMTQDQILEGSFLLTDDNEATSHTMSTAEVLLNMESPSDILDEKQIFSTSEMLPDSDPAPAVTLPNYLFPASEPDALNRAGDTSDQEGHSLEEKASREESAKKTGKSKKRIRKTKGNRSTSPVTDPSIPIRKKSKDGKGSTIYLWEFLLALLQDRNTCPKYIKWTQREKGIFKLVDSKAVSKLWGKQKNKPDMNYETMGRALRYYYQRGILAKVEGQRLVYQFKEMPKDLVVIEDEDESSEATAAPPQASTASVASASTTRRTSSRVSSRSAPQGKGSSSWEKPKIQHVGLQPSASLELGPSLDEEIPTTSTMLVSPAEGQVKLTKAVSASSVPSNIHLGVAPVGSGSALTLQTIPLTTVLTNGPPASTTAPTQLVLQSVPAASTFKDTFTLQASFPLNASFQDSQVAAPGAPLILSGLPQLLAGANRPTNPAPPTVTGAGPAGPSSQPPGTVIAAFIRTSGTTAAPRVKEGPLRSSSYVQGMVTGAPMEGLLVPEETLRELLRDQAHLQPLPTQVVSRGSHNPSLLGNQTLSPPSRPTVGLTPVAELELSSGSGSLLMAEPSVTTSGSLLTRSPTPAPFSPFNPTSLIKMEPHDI

Sequence: TAACTG
- binding signal (FEV): 1.28 fold enrichment (6-mer frequency, TF over GST control)
- binding signal (ETV5): 1.22 fold enrichment (6-mer frequency, TF over GST control)
- binding signal (HSF1): 1.25 fold enrichment (6-mer frequency, TF over GST control)
- binding signal (SPIC): 1.42 fold enrichment (6-mer frequency, TF over GST control)
- binding signal (ELF4): 1.19 fold enrichment (6-mer frequency, TF over GST control)
- binding signal (ELK4): 1.23 fold enrichment (6-mer frequency, TF over GST control)
- binding signal (ETV2): 1.31 fold enrichment (6-mer frequency, TF over GST control)
- binding signal (ELF3): 1.47 fold enrichment (6-mer frequency, TF over GST control)
- binding signal (CRX): 1.5 fold enrichment (6-mer frequency, TF over GST control)
- binding signal (ETV1): 1.09 fold enrichment (6-mer frequency, TF over GST control)
